Each structure is given as a SMILES string. The whole screen tested about 11,000 compounds, of which about 310 (2.8%) were called active. No stated cut-off is given here; in the data, active means activity change below about -85%; inactive means the rest. For the sample, actives were picked, then their nearest neighbours and some compounds at random.

The assay deals with intestinal alkaline phosphatase [Mus musculus]. In words: activators of mouse IAP, confirmation, biochemical, luminescence, single concentration (AID 434970). To be noted: purified mouse IAP, CDP-Star luminescence, 30 min, at 10 µM; activation factor: measured here: IAP activation factor, stronger effect = higher value; activity change, negative = activation: stronger effect = lower value.
`N[C@@H](Cc1ccccc1)c1nnc2sc(SCc3ccccc3)nn12`: the activation factor amounted to 0.972 and the activity change, negative = activation is 2.75% (inactive).
Taken in the same sequence, the figures for `COc1ccc(NC(=O)Cc2ccccc2)cc1` were 0.897 and 10.3% (inactive).
On to `c1coc(C2Nc3ccccc3C3OCCC23)c1` (configuration not stated), for which the activation factor was 1.1 and the activity change, negative = activation was -10.4% (inactive).
For the compound `CCOC(=O)c1c(N)sc(C(O)(C(F)(F)F)C(F)(F)F)c1-c1ccccc1`, the activation factor was found to be 1.07 and the activity change, negative = activation is -6.55% (inactive).
On to `COc1ccccc1NC(=O)CCNS(=O)(=O)c1ccc2[nH]c(=O)oc2c1`, for which the activation factor came to 0.265 and the activity change, negative = activation is 73.5% (inactive).
Taken in the same sequence, the figures for `CC(NC(=O)CCSc1nc(-c2ccco2)cc(C(F)(F)F)n1)c1ccccc1` (configuration not stated) were 0.94 and 6% (inactive).
Turning to `COc1ccc(NC(=O)Nc2ccc3c(c2)C(=O)N([C@H](C)CO)C[C@H](C)[C@@H](CN(C)S(=O)(=O)c2cccs2)O3)cc1`, the activation factor amounted to 2.1 and the activity change, negative = activation was -110% (active).
On the same counts, the results for `COCCNC(=O)Cn1c(=O)n(Cc2ccco2)c(=O)c2ccccc21` are 1.06 and -6.35% (inactive).
For `COc1ccc(N2CCN(CCCNC(=O)Nc3ccccc3)CC2)cc1`, the activation factor was determined as 1.16 and the activity change, negative = activation was -16.2% (inactive).
With `CCOc1ccc(NC(=O)CC(c2ccccc2)c2ccc(F)cc2)cc1` (configuration not stated), the activation factor turned out to be 1.44 and the activity change, negative = activation was -43.6% (inactive).
With `CC(C)Oc1cccc(C(=O)Nc2ccc(N3CCN(S(C)(=O)=O)CC3)cc2)c1`, the activation factor worked out at 1.1 and the activity change, negative = activation is -10.2% (inactive).
On the same counts, the results for `O=C(Nc1ccc2c(c1)nc1n2CCOC1)c1ccco1` are 1.29 and -29.5% (inactive).
On to `CNC[C@H]1Oc2ccc(NC(=O)Nc3ccc4c(c3)OCO4)cc2C(=O)N([C@H](C)CO)C[C@@H]1C`, for which the activation factor came out at 1.48 and the activity change, negative = activation was -47.9% (inactive).
Consider `OC[C@@H]1CC[C@@H](Cc2ccc(-c3ccccc3)cc2)O1`, for which the activation factor came out at 1.07 and the activity change, negative = activation was -7.05% (inactive).
On the same counts, the results for `O=C(Nc1ccc(F)cc1)Nc1cc(OCC(F)(F)F)cc(OCC(F)(F)F)c1` are 2.11 and -111% (active).
`Cc1cc(NC(=O)CSc2ccc(-c3ccccc3)nn2)no1`: the activation factor worked out at 0.978 and the activity change, negative = activation is 2.15% (inactive).
Consider `COc1ccccc1CNC(=O)C1(NC(=O)Nc2ccc(C)cc2)CCCCC1`, for which the activation factor was determined as 3.44 and the activity change, negative = activation is -244% (active).
As for `Cc1cc(NC(=O)Nc2cccc(Cl)c2)n(-c2ccccc2)n1`, the activation factor was found to be 1.97 and the activity change, negative = activation was -97.1% (active).
For `O=C(Nc1cccc(F)c1)NC1CCCCCCC1`, the activation factor came to 2.42 and the activity change, negative = activation was -142% (active).
In the case of `CCOc1ccc(NC(=O)N2CCC(C(=O)c3ccc(F)cc3)CC2)cc1`, the activation factor stood at 1.07 and the activity change, negative = activation is -7.1% (inactive).
Taken in the same sequence, the figures for `Cc1cc(C)nc(SCC(=O)c2ccc([N+](=O)[O-])cc2)n1` were 0.867 and 13.3% (inactive).
For `C[C@H](CO)N1C[C@H](C)[C@@H](CN(C)C(=O)Nc2ccccc2)Oc2ccc(NC(=O)Nc3ccccc3)cc2C1=O`, the activation factor was determined as 2.23 and the activity change, negative = activation is -123% (active).
For the compound `CC(C)CC(=O)NC(NC(=S)Nc1sc2c(c1C#N)CCCC2)C(Cl)(Cl)Cl` (configuration not stated), the activation factor was 0.587 and the activity change, negative = activation was 41.3% (inactive).
Turning to `COc1cc(OC)c2c(-c3cccc(-c4ccc(OC(F)(F)F)cc4)c3)cc(=O)oc2c1`, the activation factor worked out at 0.834 and the activity change, negative = activation is 16.6% (inactive).
For `O=C(CC1CCCC1)Nc1nnc(C2CC2)s1`, the activation factor is 0.933 and the activity change, negative = activation was 6.65% (inactive).
As to `CN1CCN(NC(=O)Nc2cc(Cl)cc(Cl)c2)CC1`, the activation factor stood at 2.2 and the activity change, negative = activation is -120% (active).
Take `O=C(Nc1ccccc1)c1ccc(S(=O)(=O)N2CCOCC2)cc1`: the activation factor amounted to 1.01 and the activity change, negative = activation was -1.35% (inactive).
Take `O=C(Nc1cccc(F)c1)c1ccccc1`: the activation factor came to 1.01 and the activity change, negative = activation is -0.8% (inactive).
As to `COc1cccc(C(=O)NC2CCN(C(=O)N3CCCCC3)CC2)c1`, the activation factor came out at 1.09 and the activity change, negative = activation was -9.3% (inactive).
For the compound `Cc1csc(SCc2ccccc2C(=O)O)n1`, the activation factor stood at 0.948 and the activity change, negative = activation is 5.2% (inactive).
In the case of `CC(C)N(C(=O)[C@H]1C[C@H](CC(=O)NCCc2ccccn2)C(=O)N2CCc3c([nH]c4cc(-c5ccco5)ccc34)[C@]12C)C(C)C`, the activation factor was found to be 1.14 and the activity change, negative = activation was -14.4% (inactive).
Consider `O=C(Nc1ccc2nc(-c3ccc4nc[nH]c4c3)[nH]c2c1)c1cccs1`, for which the activation factor stood at 1.05 and the activity change, negative = activation was -5.3% (inactive).
Regarding `COc1ccc(Cl)cc1C(=O)Nc1ccc2c(c1)OCO2`, the activation factor was 1.1 and the activity change, negative = activation was -10.2% (inactive).
Regarding `S=C(NCc1ccccc1)Nc1ccc(Oc2ccccc2)cc1`, the activation factor worked out at 1.49 and the activity change, negative = activation was -49% (inactive).
Take `Cc1cc(NC(=O)Nc2ccc(Cl)c(Cl)c2)n(-c2ccccc2)n1`: the activation factor was 2.79 and the activity change, negative = activation was -179% (active).
As for `COc1ccc(OC)c(NC2=NC3(CCCCC3)N=C(N)N2)c1`, the activation factor is 1.17 and the activity change, negative = activation is -16.5% (inactive).
For `CCOC(=O)c1ccc(NC(=O)NCc2ccc(OC)cc2)cc1`, the activation factor was found to be 1.49 and the activity change, negative = activation is -49% (inactive).
Take `CCn1nccc1C(=O)Nc1ccc(Cl)c(Cl)c1`: the activation factor was 0.952 and the activity change, negative = activation is 4.85% (inactive).
Taken in the same sequence, the figures for `O=C(NCCCN1CCCCC1)c1ccc2c(=O)n(CCc3ccccc3)c(=O)[nH]c2c1` were 0.91 and 9% (inactive).
Regarding `O=C(CC1Sc2ccccc2NC1=O)OCC(=O)N1CCc2ccccc21` (configuration not stated), the activation factor was 1.11 and the activity change, negative = activation is -10.6% (inactive).
Regarding `COc1ccc(C2=NOC(Cn3nc(-c4ccccc4)cc3C(=O)NCc3ccccc3OC)C2)cc1` (configuration not stated), the activation factor came out at 1.68 and the activity change, negative = activation is -67.7% (inactive).

Source of the values: PubChem BioAssay AID434970 (Sanford-Burnham Center for Chemical Genomics, 2010).
